# Test results published in PMC11062922 (Nature Chemical Biology, 2023).
# Read-outs that look alike come from different tables or passages of the source.
# Experiments:
# ABL1 = tested on: ABL1; set-up: species or system human, MV4-11 + K-562 + COLO205 + SK-N-BE2 + OVCAR-8; conditions: read-out: apparent Kd, n = 1
# FYN = tested on: FYN; set-up: species or system human, MV4-11 + K-562 + COLO205 + SK-N-BE2 + OVCAR-8; conditions: read-out: apparent Kd, n = 1
# GAK = tested on: GAK; set-up: species or system human, MV4-11 + K-562 + COLO205 + SK-N-BE2 + OVCAR-8; conditions: read-out: apparent Kd, n = 1
# HCK = tested on: HCK; set-up: species or system human, MV4-11 + K-562 + COLO205 + SK-N-BE2 + OVCAR-8; conditions: read-out: apparent Kd, compound concentrations: 100 nM and 1000 nM (sheet 'Samples'), n = 1
# LCK = tested on: LCK; set-up: species or system human, MV4-11 + K-562 + COLO205 + SK-N-BE2 + OVCAR-8; conditions: read-out: apparent Kd, n = 1
# PTK6 = tested on: PTK6; set-up: species or system human, MV4-11 + K-562 + COLO205 + SK-N-BE2 + OVCAR-8; conditions: read-out: apparent Kd, n = 1
# RIPK2 = tested on: RIPK2; set-up: species or system human, MV4-11 + K-562 + COLO205 + SK-N-BE2 + OVCAR-8; conditions: read-out: apparent Kd, n = 1
# RIPK3 = tested on: RIPK3; set-up: species or system human, MV4-11 + K-562 + COLO205 + SK-N-BE2 + OVCAR-8; conditions: read-out: apparent Kd, n = 1
# YES1 = tested on: YES1; set-up: species or system human, MV4-11 + K-562 + COLO205 + SK-N-BE2 + OVCAR-8; conditions: read-out: apparent Kd, n = 1
# ABL2 = tested on: ABL2; set-up: species or system human, MV4-11 + K-562 + COLO205 + SK-N-BE2 + OVCAR-8; conditions: read-out: apparent Kd, n = 1
# BCR = tested on: BCR; set-up: species or system human, MV4-11 + K-562 + COLO205 + SK-N-BE2 + OVCAR-8; conditions: read-out: apparent Kd, n = 1
# RET = tested on: RET; set-up: species or system human, MV4-11 + K-562 + COLO205 + SK-N-BE2 + OVCAR-8; conditions: read-out: apparent Kd; compound concentrations: 100 nM and 1000 nM (sheet 'Samples'), CATDS: 4.15605904174959E-2; n = 1
# TNK1 = tested on: TNK1; set-up: species or system human, MV4-11 + K-562 + COLO205 + SK-N-BE2 + OVCAR-8; conditions: read-out: apparent Kd, n = 1
# CLK1 = tested on: CLK1; set-up: species or system human, MV4-11 + K-562 + COLO205 + SK-N-BE2 + OVCAR-8; conditions: read-out: apparent Kd, n = 1
# CLK4 = tested on: CLK4; set-up: species or system human, MV4-11 + K-562 + COLO205 + SK-N-BE2 + OVCAR-8; conditions: read-out: apparent Kd; compound concentrations:100 nM and 1000 nM (sheet 'Samples'); n = 1
# CSNK2A1;CSNK2A3 = tested on: CSNK2A1;CSNK2A3; set-up: species or system human, MV4-11 + K-562 + COLO205 + SK-N-BE2 + OVCAR-8; conditions: read-out: apparent Kd; compound concentrations:100 nM and 1000 nM (sheet 'Samples'); n = 1
# CSNK2A2 = tested on: CSNK2A2; set-up: species or system human, MV4-11 + K-562 + COLO205 + SK-N-BE2 + OVCAR-8; conditions: read-out: apparent Kd; compound concentrations:100 nM and 1000 nM (sheet 'Samples'); n = 1
# Q6ZSR9 = Q6ZSR9 (human, UniProt Q6ZSR9); set-up: species or system MV4-11 + K-562 + COLO205 + SK-N-BE2 + OVCAR-8; conditions: read-out: apparent Kd; compound concentrations:100 nM and 1000 nM (sheet 'Samples'); n = 1
# Sequence of Q6ZSR9 (Q6ZSR9 whole entry, looked up): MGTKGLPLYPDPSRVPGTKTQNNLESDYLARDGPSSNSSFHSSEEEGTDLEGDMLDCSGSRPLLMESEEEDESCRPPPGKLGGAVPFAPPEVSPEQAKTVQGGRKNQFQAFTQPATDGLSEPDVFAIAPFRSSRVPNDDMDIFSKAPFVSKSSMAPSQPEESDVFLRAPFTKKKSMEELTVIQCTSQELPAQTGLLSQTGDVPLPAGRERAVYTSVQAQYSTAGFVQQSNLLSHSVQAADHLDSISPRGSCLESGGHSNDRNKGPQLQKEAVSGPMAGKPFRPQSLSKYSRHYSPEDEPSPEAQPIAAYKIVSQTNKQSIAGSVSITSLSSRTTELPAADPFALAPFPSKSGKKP
# [1] = compound concentrations:100 nM and 1000 nM (sheet 'Samples')
structure (smiles),measurement,setting,value
c1ccc(Oc2ccc(Nc3ccnc4cc(-c5ccc(CN6CCCCC6)o5)ccc34)cc2)nc1 [GW567143X],potency estimated from few doses,"ABL1; compound concentrations: 100 nM and 1000 nM (sheet 'Samples'), CATDS: 4.7219356438219597E-2",634 nM
same,potency estimated from few doses,"FYN; compound concentrations: 100 nM and 1000 nM (sheet 'Samples'), CATDS: 4.4213624367354799E-2",771 nM
same,potency estimated from few doses,"GAK; compound concentrations: 100 nM and 1000 nM (sheet 'Samples'), CATDS: 4.2163459383367997E-2",895 nM
same,potency estimated from few doses,HCK; CATDS: 0.14005546575241301,68.8 nM
same,potency estimated from few doses,"LCK; compound concentrations: 100 nM and 1000 nM (sheet 'Samples'), CATDS: 5.0953813421882002E-2",515 nM
same,potency estimated from few doses,"PTK6; compound concentrations: 100 nM and 1000 nM (sheet 'Samples'), CATDS: 0.13556199485993101",72.4 nM
same,potency estimated from few doses,"RIPK2; compound concentrations: 100 nM and 1000 nM (sheet 'Samples'), CATDS: 0.12946024003761",77.9 nM
same,potency estimated from few doses,"RIPK3; compound concentrations: 100 nM and 1000 nM (sheet 'Samples'), CATDS: 4.1439147975506997E-2",948 nM
same,potency estimated from few doses,"YES1; compound concentrations: 100 nM and 1000 nM (sheet 'Samples'), CATDS: 5.50755734526098E-2",421 nM
Cc1ccc(O)cc1Nc1ccnc2ccc(C(C)(C)C)cc12 [GW856805X],potency estimated from few doses,"ABL1; compound concentrations: 100 nM and 1000 nM (sheet 'Samples'), CATDS: 2.7380804690978401E-2",1400 nM
same,potency estimated from few doses,"ABL2; compound concentrations: 100 nM and 1000 nM (sheet 'Samples'), CATDS: 3.3299960088100697E-2",317 nM
same,potency estimated from few doses,"BCR; compound concentrations: 100 nM and 1000 nM (sheet 'Samples'), CATDS: 4.5684736172067801E-2",79.1 nM
same,potency estimated from few doses,"FYN; compound concentrations: 100 nM and 1000 nM (sheet 'Samples'), CATDS: 4.6328072424656697E-2",75.5 nM
same,potency estimated from few doses,"GAK; compound concentrations: 100 nM and 1000 nM (sheet 'Samples'), CATDS: 4.7417196878279499E-2",70 nM
same,potency estimated from few doses,"PTK6; compound concentrations: 100 nM and 1000 nM (sheet 'Samples'), CATDS: 2.9493928233546299E-2",718 nM
same,potency estimated from few doses,RET,111 nM
same,potency estimated from few doses,"RIPK2; compound concentrations: 100 nM and 1000 nM (sheet 'Samples'), CATDS: 0.10546216310876699",11.1 nM
same,potency estimated from few doses,"RIPK3; compound concentrations: 100 nM and 1000 nM (sheet 'Samples'), CATDS: 3.0648006837875299E-2",540 nM
CC(C)c1nc(-c2ccc(F)c(NS(=O)(=O)c3c(F)cccc3F)c2)c(-c2ccnc(Nc3ccc(N4CCOCC4)nc3)n2)s1 [GSK1804250A],potency estimated from few doses,ABL1; [1],970 nM
same,potency estimated from few doses,ABL2; [1],126 nM
same,potency estimated from few doses,BCR; [1],954 nM
same,potency estimated from few doses,FYN; [1],944 nM
same,potency estimated from few doses,GAK; [1],600 nM
same,potency estimated from few doses,LCK; [1],342 nM
same,potency estimated from few doses,RIPK3; [1],2130 nM
same,potency estimated from few doses,TNK1; [1],328 nM
same,potency estimated from few doses,YES1; [1],679 nM
N#Cc1cccc(Nc2nccc(-c3cnn4ncccc34)n2)c1 [GW778894X],potency estimated from few doses,CLK1; [1],3.93 nM
same,potency estimated from few doses,CLK4,0.363 nM
same,potency estimated from few doses,CSNK2A1;CSNK2A3,603 nM
same,potency estimated from few doses,CSNK2A2,601 nM
CN(C)Cc1ccc(-c2ccc3c(Nc4ccc(Oc5ccccn5)cc4)ccnc3c2)o1 [GW567148X],potency estimated from few doses,"ABL1; compound concentrations: 100 nM and 1000 nM (sheet 'Samples'), CATDS: 2.6696820742308999E-2",474 nM
same,potency estimated from few doses,"ABL2; compound concentrations: 100 nM and 1000 nM (sheet 'Samples'), CATDS: 2.2474655179730001E-2",716 nM
same,potency estimated from few doses,"BCR; compound concentrations: 100 nM and 1000 nM (sheet 'Samples'), CATDS: 2.3050499166144999E-2",671 nM
same,potency estimated from few doses,"CLK1; compound concentrations: 100 nM and 1000 nM (sheet 'Samples'), CATDS: 1.75413407111282E-2",1550 nM
same,potency estimated from few doses,"FYN; compound concentrations: 100 nM and 1000 nM (sheet 'Samples'), CATDS: 2.9409133210556101E-2",385 nM
same,potency estimated from few doses,"GAK; compound concentrations: 100 nM and 1000 nM (sheet 'Samples'), CATDS: 2.37556853543167E-2",622 nM
same,potency estimated from few doses,HCK; CATDS: 0.14804740289448201,30.7 nM
same,potency estimated from few doses,"LCK; compound concentrations: 100 nM and 1000 nM (sheet 'Samples'), CATDS: 3.1046843535100802E-2",345 nM
same,potency estimated from few doses,"PTK6; compound concentrations: 100 nM and 1000 nM (sheet 'Samples'), CATDS: 5.2806540733476098E-2",134 nM
same,potency estimated from few doses,"RIPK2; compound concentrations: 100 nM and 1000 nM (sheet 'Samples'), CATDS: 9.2431358445575804E-2",57.7 nM
same,potency estimated from few doses,"RIPK3; compound concentrations: 100 nM and 1000 nM (sheet 'Samples'), CATDS: 2.29584105489756E-2",678 nM
same,potency estimated from few doses,"TNK1; compound concentrations: 100 nM and 1000 nM (sheet 'Samples'), CATDS: 3.2421651582332497E-2",316 nM
same,potency estimated from few doses,"YES1; compound concentrations: 100 nM and 1000 nM (sheet 'Samples'), CATDS: 6.4400674253028201E-2",97.8 nM
Cn1cc(-c2cnc(N)c3c(-c4ccc5c(c4)CCN5C(=O)Cc4ccccc4)csc23)cn1 [GSK2593074A],potency estimated from few doses,ABL1; [1],563 nM
same,potency estimated from few doses,ABL2; [1],641 nM
same,potency estimated from few doses,LCK; [1],554 nM
same,potency estimated from few doses,PTK6; [1],1340 nM
same,potency estimated from few doses,RIPK2; [1],120 nM
COc1cc2nccc(Nc3ccc(Oc4ccccc4)cc3)c2cc1OC.Cl [GI261656A],potency estimated from few doses,"ABL1; compound concentrations: 100 nM and 1000 nM (sheet 'Samples'), CATDS: 4.9234778502166003E-2",661 nM
same,potency estimated from few doses,"FYN; compound concentrations: 100 nM and 1000 nM (sheet 'Samples'), CATDS: 5.8520288071811297E-2",360 nM
same,potency estimated from few doses,HCK; CATDS: 0.224802192402594,23.3 nM
same,potency estimated from few doses,"LCK; compound concentrations: 100 nM and 1000 nM (sheet 'Samples'), CATDS: 9.1462099087555204E-2",115 nM
same,potency estimated from few doses,"PTK6; compound concentrations: 100 nM and 1000 nM (sheet 'Samples'), CATDS: 8.1912311053812595E-2",147 nM
same,potency estimated from few doses,"RIPK2; compound concentrations: 100 nM and 1000 nM (sheet 'Samples'), CATDS: 0.26781417161536297",18.1 nM
same,potency estimated from few doses,"RIPK3; compound concentrations: 100 nM and 1000 nM (sheet 'Samples'), CATDS: 5.1839194955901301E-2",542 nM
same,potency estimated from few doses,"YES1; compound concentrations: 100 nM and 1000 nM (sheet 'Samples'), CATDS: 0.10993421284825",78.7 nM
COc1cc2ncn(-c3cc(OCCCc4ccccc4)c(C(N)=O)s3)c2cc1OC [GSK205189A],potency estimated from few doses,ABL2; [1],956 nM
same,potency estimated from few doses,CLK1; [1],105 nM
same,potency estimated from few doses,CLK4,1340 nM
same,potency estimated from few doses,GAK; [1],663 nM
same,potency estimated from few doses,Q6ZSR9,1480 nM
same,potency estimated from few doses,TNK1; [1],42.3 nM
